Columns and labels:
Assay in all cases: DAPPL (digital affinity profiling via proximity ligation, sequencing); 10 mM Tris-HCl pH 7.5, 50 mM NaCl, 1 mM DTT, 4% glycerol, room temperature, 30 min; GST-TFs on glutathione beads, 16-mer random dsDNA library, 0.1% formaldehyde crosslink after washing; high values mean tight binding
Details in all cases: protein: recombinant; tags: N-terminal GST; dsDNA, one strand shown
FLI1 = target: T1, FLI1 (Homo sapiens, UniProt Q01543 1-452)
T1 sequence: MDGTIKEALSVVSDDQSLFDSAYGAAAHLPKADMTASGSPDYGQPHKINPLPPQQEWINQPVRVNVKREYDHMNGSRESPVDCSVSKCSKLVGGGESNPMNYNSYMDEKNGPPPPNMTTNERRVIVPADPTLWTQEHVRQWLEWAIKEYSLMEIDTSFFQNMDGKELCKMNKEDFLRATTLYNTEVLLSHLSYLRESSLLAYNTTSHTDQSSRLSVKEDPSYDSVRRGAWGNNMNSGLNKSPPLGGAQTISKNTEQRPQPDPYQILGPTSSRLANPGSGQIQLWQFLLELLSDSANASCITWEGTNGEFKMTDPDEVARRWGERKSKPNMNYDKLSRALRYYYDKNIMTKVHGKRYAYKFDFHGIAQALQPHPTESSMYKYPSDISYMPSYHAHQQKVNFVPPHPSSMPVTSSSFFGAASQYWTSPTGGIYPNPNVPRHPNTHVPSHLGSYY
Procedure, shortened: (§1)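 After expression in yeast as GST fusions, human transcription factors were bound to glutathione beads, DNA-barcoded and mixed with a tag-only sample. The pools were incubated with 200 nmole of a 16-mer random double-stranded DNA library in Tris/NaCl/DTT/glycerol buffer (30 min, room temperature), washed and crosslinked with 0.1% formaldehyde. Proximity ligation with BsaI/T4 ligase ran for 1 h at 37 °C, before PCR amplification and sequencing on an Illumina NextSeq500. Binding signal is a hexamer's read frequency for a factor divided by its frequency for the tag-only sample.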

ELK1 = target: T2, ELK1 (Homo sapiens, UniProt P19419 1-428)
T2 sequence: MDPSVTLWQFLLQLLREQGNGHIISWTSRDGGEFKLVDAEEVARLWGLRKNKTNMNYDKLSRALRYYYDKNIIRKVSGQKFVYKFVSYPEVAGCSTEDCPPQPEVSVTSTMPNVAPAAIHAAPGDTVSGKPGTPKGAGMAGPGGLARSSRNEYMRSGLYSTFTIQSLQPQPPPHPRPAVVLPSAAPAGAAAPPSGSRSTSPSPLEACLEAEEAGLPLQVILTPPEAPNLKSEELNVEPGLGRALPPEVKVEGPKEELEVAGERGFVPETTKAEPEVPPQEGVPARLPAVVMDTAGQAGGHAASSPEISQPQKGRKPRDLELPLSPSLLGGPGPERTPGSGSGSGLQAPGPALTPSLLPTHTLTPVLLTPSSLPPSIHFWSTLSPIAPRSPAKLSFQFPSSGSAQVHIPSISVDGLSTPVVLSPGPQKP
Procedure, shortened: as §1

GABPA = target: T3, GABPA (Homo sapiens, UniProt Q06546 1-454)
T3 sequence: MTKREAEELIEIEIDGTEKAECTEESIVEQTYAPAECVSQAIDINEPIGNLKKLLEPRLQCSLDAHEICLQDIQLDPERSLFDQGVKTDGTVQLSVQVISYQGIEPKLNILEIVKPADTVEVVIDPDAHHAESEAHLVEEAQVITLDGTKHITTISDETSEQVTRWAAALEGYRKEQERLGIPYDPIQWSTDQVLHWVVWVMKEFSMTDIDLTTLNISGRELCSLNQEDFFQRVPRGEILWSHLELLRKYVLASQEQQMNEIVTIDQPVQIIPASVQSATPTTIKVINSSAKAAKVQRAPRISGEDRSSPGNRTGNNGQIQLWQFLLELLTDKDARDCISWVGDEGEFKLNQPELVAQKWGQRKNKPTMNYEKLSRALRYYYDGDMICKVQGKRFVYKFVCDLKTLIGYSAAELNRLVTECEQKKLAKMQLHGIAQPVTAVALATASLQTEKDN
Procedure, shortened: as §1

ERG = target: T4, ERG (Homo sapiens, UniProt P11308 1-479)
T4 sequence: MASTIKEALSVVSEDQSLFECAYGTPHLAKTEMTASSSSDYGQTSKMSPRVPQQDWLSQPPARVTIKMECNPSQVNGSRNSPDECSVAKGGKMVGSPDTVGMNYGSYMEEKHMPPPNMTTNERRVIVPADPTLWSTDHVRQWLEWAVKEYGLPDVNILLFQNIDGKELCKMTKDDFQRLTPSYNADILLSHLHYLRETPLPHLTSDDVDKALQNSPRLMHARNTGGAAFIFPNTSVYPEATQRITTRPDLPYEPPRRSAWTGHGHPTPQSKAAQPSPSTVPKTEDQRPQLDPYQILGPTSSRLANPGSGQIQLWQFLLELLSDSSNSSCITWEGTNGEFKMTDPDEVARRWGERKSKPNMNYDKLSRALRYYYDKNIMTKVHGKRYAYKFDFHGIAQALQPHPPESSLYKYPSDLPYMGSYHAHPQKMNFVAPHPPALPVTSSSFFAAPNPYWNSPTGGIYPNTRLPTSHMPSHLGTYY
Procedure, shortened: as §1

ELF1 = ELF1 (Homo sapiens, UniProt P32519 1-619)
Procedure, shortened: as §1

EHF = target: T5, EHF (Homo sapiens, UniProt Q9NZC4 1-300)
T5 sequence: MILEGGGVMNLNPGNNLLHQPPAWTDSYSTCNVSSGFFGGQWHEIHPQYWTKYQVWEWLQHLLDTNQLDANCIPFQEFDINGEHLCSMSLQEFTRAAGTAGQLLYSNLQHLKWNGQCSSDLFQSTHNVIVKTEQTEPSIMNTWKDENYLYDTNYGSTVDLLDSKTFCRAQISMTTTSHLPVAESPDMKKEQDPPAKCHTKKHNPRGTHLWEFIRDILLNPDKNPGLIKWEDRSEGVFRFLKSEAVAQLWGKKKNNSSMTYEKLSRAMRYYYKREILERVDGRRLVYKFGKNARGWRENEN
Procedure, shortened: as §1

SPI1 = SPI1 (Homo sapiens, UniProt P17947 1-270)
Procedure, shortened: as §1

ELK3 = target: T6, ELK3 (Homo sapiens, UniProt P41970 1-407)
T6 sequence: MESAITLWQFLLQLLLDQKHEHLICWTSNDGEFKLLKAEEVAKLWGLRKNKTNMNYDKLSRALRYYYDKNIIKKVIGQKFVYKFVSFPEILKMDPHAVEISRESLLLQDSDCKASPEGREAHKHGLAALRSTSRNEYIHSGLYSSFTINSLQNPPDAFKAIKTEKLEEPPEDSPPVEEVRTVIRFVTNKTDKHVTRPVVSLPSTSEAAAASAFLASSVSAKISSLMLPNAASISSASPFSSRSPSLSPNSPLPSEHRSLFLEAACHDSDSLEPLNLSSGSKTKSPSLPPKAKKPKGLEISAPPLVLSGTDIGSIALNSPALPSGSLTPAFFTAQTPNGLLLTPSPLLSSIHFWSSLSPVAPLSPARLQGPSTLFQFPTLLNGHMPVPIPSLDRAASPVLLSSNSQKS
Procedure, shortened: as §1

FEV = target: T7, FEV (Homo sapiens, UniProt Q99581 1-238)
T7 sequence: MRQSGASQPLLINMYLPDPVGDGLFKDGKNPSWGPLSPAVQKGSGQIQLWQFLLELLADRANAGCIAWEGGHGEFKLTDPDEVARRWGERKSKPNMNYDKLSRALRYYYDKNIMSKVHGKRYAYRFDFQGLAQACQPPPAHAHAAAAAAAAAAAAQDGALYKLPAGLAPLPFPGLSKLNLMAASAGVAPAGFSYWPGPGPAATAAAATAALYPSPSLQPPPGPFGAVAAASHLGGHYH
Procedure, shortened: as §1

ETV5 = ETV5 (Homo sapiens, UniProt P41161 1-510)
Procedure, shortened: as §1

SPIC = target: T8, SPIC (Homo sapiens, UniProt Q8N5J4 1-248)
T8 sequence: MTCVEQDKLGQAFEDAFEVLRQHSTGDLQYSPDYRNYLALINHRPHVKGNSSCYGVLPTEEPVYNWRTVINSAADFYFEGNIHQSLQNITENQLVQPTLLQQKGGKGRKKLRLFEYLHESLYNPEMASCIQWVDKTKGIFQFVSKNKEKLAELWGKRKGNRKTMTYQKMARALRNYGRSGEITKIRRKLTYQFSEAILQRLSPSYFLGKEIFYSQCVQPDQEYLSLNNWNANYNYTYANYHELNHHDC
Procedure, shortened: as §1

ELF4 = ELF4 (Homo sapiens, UniProt Q99607 1-663)
Procedure, shortened: as §1

ETV1 = ETV1 (Homo sapiens, UniProt P50549 1-477)
Procedure, shortened: as §1

ERF = target: T9, ERF (Homo sapiens, UniProt P50548 1-548)
T9 sequence: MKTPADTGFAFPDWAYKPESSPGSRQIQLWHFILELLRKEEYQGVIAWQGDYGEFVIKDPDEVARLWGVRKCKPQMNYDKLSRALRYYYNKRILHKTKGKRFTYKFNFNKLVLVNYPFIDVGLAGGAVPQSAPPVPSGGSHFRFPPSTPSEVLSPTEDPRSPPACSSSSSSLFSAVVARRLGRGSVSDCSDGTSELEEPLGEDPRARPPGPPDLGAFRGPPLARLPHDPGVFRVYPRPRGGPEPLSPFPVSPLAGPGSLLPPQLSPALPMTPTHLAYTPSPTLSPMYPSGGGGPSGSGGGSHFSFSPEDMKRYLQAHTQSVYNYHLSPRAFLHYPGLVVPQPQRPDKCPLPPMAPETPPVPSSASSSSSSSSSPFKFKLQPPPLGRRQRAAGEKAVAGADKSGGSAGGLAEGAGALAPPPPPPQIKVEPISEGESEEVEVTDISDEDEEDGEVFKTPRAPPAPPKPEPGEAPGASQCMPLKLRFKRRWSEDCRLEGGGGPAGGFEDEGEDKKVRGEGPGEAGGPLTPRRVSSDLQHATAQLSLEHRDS
Procedure, shortened: as §1

ETV3L = target: T10, ETV3L (Homo sapiens, UniProt Q6ZN32 1-361)
T10 sequence: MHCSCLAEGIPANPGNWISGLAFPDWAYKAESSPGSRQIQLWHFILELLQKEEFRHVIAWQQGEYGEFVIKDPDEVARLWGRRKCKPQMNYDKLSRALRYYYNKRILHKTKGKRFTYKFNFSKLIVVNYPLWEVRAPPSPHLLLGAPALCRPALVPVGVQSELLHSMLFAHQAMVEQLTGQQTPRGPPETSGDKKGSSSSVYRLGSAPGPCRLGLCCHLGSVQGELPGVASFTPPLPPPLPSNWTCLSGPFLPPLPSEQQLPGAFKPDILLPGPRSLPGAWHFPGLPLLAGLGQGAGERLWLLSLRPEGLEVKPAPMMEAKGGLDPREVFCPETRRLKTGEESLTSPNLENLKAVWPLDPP
Procedure, shortened: as §1

ETS2 = target: T11, ETS2 (Homo sapiens, UniProt P15036 1-469)
T11 sequence: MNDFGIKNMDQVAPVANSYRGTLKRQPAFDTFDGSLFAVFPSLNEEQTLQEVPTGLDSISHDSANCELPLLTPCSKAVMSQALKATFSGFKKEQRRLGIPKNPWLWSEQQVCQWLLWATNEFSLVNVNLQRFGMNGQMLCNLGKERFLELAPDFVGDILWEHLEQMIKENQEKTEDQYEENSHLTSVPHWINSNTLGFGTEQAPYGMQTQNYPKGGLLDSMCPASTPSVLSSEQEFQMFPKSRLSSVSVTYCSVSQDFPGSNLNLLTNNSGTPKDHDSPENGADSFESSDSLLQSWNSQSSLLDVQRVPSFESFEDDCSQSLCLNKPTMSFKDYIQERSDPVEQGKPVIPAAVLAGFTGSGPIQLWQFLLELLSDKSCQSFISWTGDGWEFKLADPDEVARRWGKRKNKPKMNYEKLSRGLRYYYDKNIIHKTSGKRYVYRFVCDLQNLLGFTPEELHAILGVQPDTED
Procedure, shortened: as §1

SPDEF = target: T12, SPDEF (Homo sapiens, UniProt O95238 1-335)
T12 sequence: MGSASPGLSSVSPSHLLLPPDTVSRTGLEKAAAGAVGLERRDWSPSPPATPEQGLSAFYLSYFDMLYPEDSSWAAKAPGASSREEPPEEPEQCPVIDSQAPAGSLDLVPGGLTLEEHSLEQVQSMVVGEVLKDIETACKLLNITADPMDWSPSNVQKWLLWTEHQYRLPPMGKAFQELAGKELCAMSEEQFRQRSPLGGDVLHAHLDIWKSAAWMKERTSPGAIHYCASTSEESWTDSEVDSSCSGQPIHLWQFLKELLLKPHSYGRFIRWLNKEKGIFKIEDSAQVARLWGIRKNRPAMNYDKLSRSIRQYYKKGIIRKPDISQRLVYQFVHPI
Procedure, shortened: as §1

ETV6 = ETV6 (Homo sapiens, UniProt P41212 1-452)
Procedure, shortened: as §1

Sequence of ELF1 (P32519 whole entry): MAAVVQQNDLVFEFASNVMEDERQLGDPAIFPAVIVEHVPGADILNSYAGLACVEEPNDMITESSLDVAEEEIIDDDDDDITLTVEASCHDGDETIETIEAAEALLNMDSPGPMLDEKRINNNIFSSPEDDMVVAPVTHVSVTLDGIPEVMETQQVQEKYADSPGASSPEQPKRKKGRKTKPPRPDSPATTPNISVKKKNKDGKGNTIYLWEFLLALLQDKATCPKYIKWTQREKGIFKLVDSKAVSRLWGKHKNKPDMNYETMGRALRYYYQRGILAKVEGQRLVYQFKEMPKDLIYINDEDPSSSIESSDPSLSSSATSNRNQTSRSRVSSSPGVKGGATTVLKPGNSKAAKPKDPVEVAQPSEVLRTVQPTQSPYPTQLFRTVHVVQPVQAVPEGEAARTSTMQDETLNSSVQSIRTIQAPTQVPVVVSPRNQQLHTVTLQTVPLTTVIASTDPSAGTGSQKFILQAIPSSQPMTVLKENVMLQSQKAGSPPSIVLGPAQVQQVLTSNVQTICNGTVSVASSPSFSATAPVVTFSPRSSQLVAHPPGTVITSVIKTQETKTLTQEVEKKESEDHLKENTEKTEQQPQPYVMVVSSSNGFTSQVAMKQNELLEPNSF
Sequence of ETV1 (P50549 whole entry): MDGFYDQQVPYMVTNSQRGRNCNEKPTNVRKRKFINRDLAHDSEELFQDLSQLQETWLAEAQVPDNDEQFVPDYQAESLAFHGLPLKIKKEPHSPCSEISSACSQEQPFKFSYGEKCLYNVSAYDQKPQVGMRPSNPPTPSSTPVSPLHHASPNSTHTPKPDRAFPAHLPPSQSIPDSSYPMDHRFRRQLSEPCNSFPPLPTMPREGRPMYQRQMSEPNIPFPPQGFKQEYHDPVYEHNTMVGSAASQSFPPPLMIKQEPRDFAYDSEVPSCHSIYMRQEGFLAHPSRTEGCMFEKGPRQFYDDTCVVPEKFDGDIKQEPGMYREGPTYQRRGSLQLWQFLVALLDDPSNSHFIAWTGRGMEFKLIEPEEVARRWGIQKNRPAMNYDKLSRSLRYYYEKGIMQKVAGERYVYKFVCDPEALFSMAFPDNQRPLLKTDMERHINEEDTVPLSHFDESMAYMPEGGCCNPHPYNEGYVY
Sequence of ETV5 (P41161 whole entry): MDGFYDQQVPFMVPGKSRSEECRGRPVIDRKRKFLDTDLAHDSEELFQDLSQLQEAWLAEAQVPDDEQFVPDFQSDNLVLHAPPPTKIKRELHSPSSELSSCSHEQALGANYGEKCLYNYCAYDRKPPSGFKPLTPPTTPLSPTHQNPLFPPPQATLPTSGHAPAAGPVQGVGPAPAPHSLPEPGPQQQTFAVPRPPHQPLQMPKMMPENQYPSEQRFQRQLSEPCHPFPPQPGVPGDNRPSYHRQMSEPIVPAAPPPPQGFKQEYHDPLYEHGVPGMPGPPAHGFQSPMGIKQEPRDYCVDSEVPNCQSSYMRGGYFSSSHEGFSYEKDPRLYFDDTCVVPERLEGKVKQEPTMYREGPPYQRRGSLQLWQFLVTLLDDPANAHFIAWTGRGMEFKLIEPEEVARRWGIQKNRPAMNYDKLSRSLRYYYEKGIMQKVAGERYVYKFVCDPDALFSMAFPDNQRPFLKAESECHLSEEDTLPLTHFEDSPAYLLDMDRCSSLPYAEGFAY
Sequence of ETV6 (P41212 whole entry): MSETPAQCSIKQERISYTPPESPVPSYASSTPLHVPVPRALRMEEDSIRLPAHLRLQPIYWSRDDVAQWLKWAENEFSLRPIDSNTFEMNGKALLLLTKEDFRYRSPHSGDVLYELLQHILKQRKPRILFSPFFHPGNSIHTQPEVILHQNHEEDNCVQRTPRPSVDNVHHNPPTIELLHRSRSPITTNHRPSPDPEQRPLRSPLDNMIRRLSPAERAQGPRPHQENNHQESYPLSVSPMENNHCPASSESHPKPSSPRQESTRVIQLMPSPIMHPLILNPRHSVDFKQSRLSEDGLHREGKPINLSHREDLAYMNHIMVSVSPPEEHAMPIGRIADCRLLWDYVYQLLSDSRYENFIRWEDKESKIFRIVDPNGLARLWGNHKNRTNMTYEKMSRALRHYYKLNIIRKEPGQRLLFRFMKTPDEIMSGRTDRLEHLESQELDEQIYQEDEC
Sequence of ELF4 (Q99607 whole entry): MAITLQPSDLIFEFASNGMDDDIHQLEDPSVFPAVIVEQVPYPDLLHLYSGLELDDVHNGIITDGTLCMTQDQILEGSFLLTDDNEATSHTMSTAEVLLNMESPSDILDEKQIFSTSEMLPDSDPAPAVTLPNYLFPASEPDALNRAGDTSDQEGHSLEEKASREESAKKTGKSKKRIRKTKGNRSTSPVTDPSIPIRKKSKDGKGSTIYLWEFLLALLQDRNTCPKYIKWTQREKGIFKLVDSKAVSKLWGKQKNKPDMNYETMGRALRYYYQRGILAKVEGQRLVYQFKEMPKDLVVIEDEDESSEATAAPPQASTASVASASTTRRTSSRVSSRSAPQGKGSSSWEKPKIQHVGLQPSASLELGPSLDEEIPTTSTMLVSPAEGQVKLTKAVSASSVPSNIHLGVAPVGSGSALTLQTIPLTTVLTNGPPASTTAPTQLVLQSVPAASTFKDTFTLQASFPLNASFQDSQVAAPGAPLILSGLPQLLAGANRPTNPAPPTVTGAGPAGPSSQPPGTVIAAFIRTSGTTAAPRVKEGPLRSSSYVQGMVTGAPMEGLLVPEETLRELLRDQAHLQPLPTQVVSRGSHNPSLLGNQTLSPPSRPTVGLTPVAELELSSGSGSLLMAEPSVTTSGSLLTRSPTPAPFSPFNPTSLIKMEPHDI

Sequence: CATACG
- binding signal (FLI1): 1.05 fold enrichment (6-mer frequency, TF over GST control)
- binding signal (ELK1): 1.01 fold enrichment (6-mer frequency, TF over GST control)
- binding signal (GABPA): 1.03 fold enrichment (6-mer frequency, TF over GST control)
- binding signal (ERG): 1.06 fold enrichment (6-mer frequency, TF over GST control)
- binding signal (ELF1): 1.08 fold enrichment (6-mer frequency, TF over GST control)
- binding signal (EHF): 1.07 fold enrichment (6-mer frequency, TF over GST control)
- binding signal (SPI1): 1.06 fold enrichment (6-mer frequency, TF over GST control)
- binding signal (ELK3): 1.12 fold enrichment (6-mer frequency, TF over GST control)
- binding signal (FEV): 1.05 fold enrichment (6-mer frequency, TF over GST control)
- binding signal (ETV5): 1.08 fold enrichment (6-mer frequency, TF over GST control)
- binding signal (SPIC): 1.04 fold enrichment (6-mer frequency, TF over GST control)
- binding signal (ELF4): 1.03 fold enrichment (6-mer frequency, TF over GST control)
- binding signal (ETV1): 1.06 fold enrichment (6-mer frequency, TF over GST control)
- binding signal (ERF): 1.13 fold enrichment (6-mer frequency, TF over GST control)
- binding signal (ETV3L): 1.12 fold enrichment (6-mer frequency, TF over GST control)
- binding signal (ETS2): 1.01 fold enrichment (6-mer frequency, TF over GST control)
- binding signal (SPDEF): 1.1 fold enrichment (6-mer frequency, TF over GST control)
- binding signal (ETV6): 1.01 fold enrichment (6-mer frequency, TF over GST control)

Source: article PMC7862700, “An all-to-all approach to the identification of sequence-specific readers for epigenetic DNA modifications on cytosine”
